{
  "source": "PubChem BioAssay",
  "note": "Unmarked numbers belong to inactive results.",
  "data": [
    {"test": "E. coli acrAB mutant growth effects, primary screen, E. coli filamentation inducers, strain DRC39, OD650, 48 h (AID 1179);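 note: screen aims at cell division blockers that make cells filament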", "conditions": "E. coli DRC39 delta-acrAB growth, higher = more signal, called active from +8 up or from −8 down", "values": [
      {"smiles": "NC(=O)[C@@]1(Cc2ccccc2)COC(c2ccc(OCCCO)cc2)=N1", "z-score": 0.595},
      {"smiles": "CCOC(=O)C[C@H]1[C@H](OC(=O)c2ccc(C(=O)c3ccccc3)cc2)[C@@H](NC(=O)c2ccc3ccccc3n2)c2cc(OCCCO)ccc2N1C(=O)Cc1ccc(OC)cc1", "z-score": -2.31},
      {"smiles": "COC(=O)[C@@H]1N=C(c2ccc(OCCCO)cc2)O[C@@H]1c1ccccc1", "z-score": 0.129},
      {"smiles": "CCOc1cc(C(O)C2C=CC3C(=O)NC(=O)C3N2Nc2ccc(Cl)cc2Cl)ccc1O", "note": "(stereo unspecified)", "z-score": -0.75},
      {"smiles": "CCOC(=O)C=Cc1cccc(C)c1O", "z-score": -0.944},
      {"smiles": "COC(=O)[C@@]1(Cc2ccc(OC)cc2)[C@H]2c3cc(C(=O)N4CCCC4)n(CCO)c3C[C@H]2CN1C(=O)c1ccccc1", "z-score": -1.21},
      {"smiles": "CC1=C2[C@@H](CCc3ccccc3)OB(O)C[C@@H]2[C@@H]2C(=O)N(Cc3ccccc3)C(=O)[C@@H]2C1", "z-score": -0.225},
      {"smiles": "C=CC[C@@H](OC(=O)Nc1ccc(SC)cc1)c1ccc(O)c(F)c1", "z-score": 1.38},
      {"smiles": "COCCCNC(=O)[C@@]1(CCC(=O)OC(C)(C)C)N=C(c2ccc(OCCCO)cc2)O[C@H]1c1ccccc1N=[N+]=[N-]", "z-score": 0.268},
      {"smiles": "CCOC(=O)C[C@H]1[C@H](OC(=O)c2cc3ccccc3oc2=O)[C@@H](NC(=O)CC(C)C)c2cc(OCCCO)ccc2N1C(=O)c1ccc2ccccc2n1", "z-score": -0.416},
      {"smiles": "Cc1ccc(C(C)CC(O)C2C=CC3C(=O)N(c4ccccc4)C(=O)C3N2Nc2ccccc2)o1", "note": "(stereo unspecified)", "z-score": -0.681}
    ]}
  ]
}
